The campaign covered roughly 220,000 compounds. About 2,000 (0.91%) were called active. About 2% were inconclusive and are not listed. The list is a sample of the results. Measured potencies and affinities stand elsewhere. Values without a mark were called inactive. Rule as the data show it: inconclusive = inhibition above about 80% without an active follow-up result; inactive = below that; test concentration not stated here.
experiment: M. tuberculosis H37Rv growth inhibitors, H37Rv strain (AID 1626); conditions: stronger effect = higher value, concentration not given here;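 also: bacteria incubated seven days before Alamar blue readout; 0% = bacteria only wells and 100% = bacteria with antibiotic wells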

**Q.** Which inhibition does the source give for `CC(C)CNC(=O)c1c(N)n(/N=C/c2ccccn2)c2nc3ccccc3nc12` here?
**A.** The inhibition was -5.94%.

**Q.** With `CCC(C)NC(=O)c1c(N)n(/N=C/c2cccnc2)c2nc3ccccc3nc12` (centres undefined) as the molecule, how does the inhibition read?
**A.** Its inhibition is 7.17%.

**Q.** Which inhibition does the source give for `Cc1ccc(CSCc2ccc(C(=O)NCC3CCCO3)o2)cc1` (centres undefined) here?
**A.** Its inhibition is 6.03%.

**Q.** With `CCOC(=O)c1ccc(NC(=S)N2CCN(c3ccc(N4CCOCC4)nn3)CC2)cc1` as the molecule, how does the inhibition read?
**A.** The inhibition was 4.49%.

**Q.** For `CC(C)C(NC(=O)c1ccccc1)C(=O)NC1=NCCS1` (centres undefined), which inhibition is on record?
**A.** Its inhibition is -2.59%.

**Q.** With `O=C(Nc1nc2ccccc2s1)c1cc(-c2ccccc2)nn1-c1ccccc1` as the molecule, how does the inhibition read?
**A.** Its inhibition is -3.23%.

**Q.** For `CCc1nnc(NC(=O)c2cc(-c3ccccc3)nn2-c2ccccc2)s1`, which inhibition is on record?
**A.** The inhibition was 19.3%.

**Q.** For `CC(OC(=O)CCC(=O)c1cccs1)C(=O)Nc1ccc(Cl)cn1` (centres undefined), which inhibition is on record?
**A.** Its inhibition is 2.41%.

**Q.** Which inhibition does the source give for `OC1CCN(c2cc(-c3ccccc3)nc3cc(-c4ccc(F)cc4)nn23)CC1` here?
**A.** Its inhibition is 5.18%.

**Q.** For `Fc1ccc(-c2cc3nc(-c4ccccc4)cc(N4CCOCC4)n3n2)cc1`, which inhibition is on record?
**A.** Its inhibition is 1.89%.

**Q.** Which inhibition does the source give for `O=C(O)C(Oc1ccc2c3c(c(=O)oc2c1)CCC3)c1ccccc1` (centres undefined) here?
**A.** Its inhibition is -10.3%.

**Q.** With `Cc1ccc(Nc2nnc(SCC(=O)Nc3ncc(S(=O)(=O)c4ccc([N+](=O)[O-])cc4)s3)s2)cc1` as the molecule, how does the inhibition read?
**A.** Its inhibition is 0%.

**Q.** With `Cc1nnc(SCC(=O)Nc2ncc(S(=O)(=O)c3ccc([N+](=O)[O-])cc3)s2)s1` as the molecule, how does the inhibition read?
**A.** The inhibition was -0.12%.

**Q.** With `COc1ccc(OCC(O)CNC(=O)Nc2cc(C)cc(C)c2)cc1` (centres undefined) as the molecule, how does the inhibition read?
**A.** The inhibition was -16.7%.

**Q.** For `CCOC(=O)C(Cc1ccccc1)C(=O)Nc1ccc(NC(=O)C(Cc2ccccc2)C(=O)OCC)cc1` (centres undefined), which inhibition is on record?
**A.** Its inhibition is 3.39%.

**Q.** Which inhibition does the source give for `CCOC(=O)C(Cc1ccccc1)C(=O)Nc1ccccc1C` (centres undefined) here?
**A.** Its inhibition is -5.73%.

**Q.** With `COC(=O)c1cn(NC(=O)Cc2cccc(OC)c2)c(=O)c2ccccc12` as the molecule, how does the inhibition read?
**A.** The inhibition was 3.66%.

**Q.** With `CC1CCN(S(=O)(=O)N2CCC(C(=O)NCc3cccs3)CC2)CC1` as the molecule, how does the inhibition read?
**A.** The inhibition was -4.64%.

**Q.** Which inhibition does the source give for `Cc1cc(C(=O)COc2ncnc3sccc23)c(C)n1C` here?
**A.** Its inhibition is -3.73%.

**Q.** Which inhibition does the source give for `Cc1noc(-c2ccccc2OC(=O)c2ccccc2)n1` here?
**A.** The inhibition was 1.9%.

**Q.** For `COC(=O)c1cc(Sc2c(Cl)cccc2Cl)ccn1`, which inhibition is on record?
**A.** The inhibition was 34%.

**Q.** With `COC(=O)c1ncccc1SC` as the molecule, how does the inhibition read?
**A.** Its inhibition is -0.23%.

**Q.** Which inhibition does the source give for `S=C(NCc1ccco1)Nc1ccc(Br)cc1Cl` here?
**A.** The inhibition was 4.87%.

**Q.** For `O=C(c1c[nH]cc1-c1ccccc1)c1cccc2ccccc12`, which inhibition is on record?
**A.** The inhibition was -3.22%.

**Q.** With `O=c1cc(-c2ccccc2)c2ccccc2[nH]1` as the molecule, how does the inhibition read?
**A.** Its inhibition is -8.75%.

**Q.** With `COc1ccc(C(CC(=O)Nc2ccccc2OC)n2cccc2)cc1` (centres undefined) as the molecule, how does the inhibition read?
**A.** Its inhibition is 3.19%.

**Q.** For `CCOC(=O)N1CCN(C(=O)CN(c2ccc(OC)cc2)S(C)(=O)=O)CC1`, which inhibition is on record?
**A.** The inhibition was -8.65%.

**Q.** Which inhibition does the source give for `CCn1c(=O)c(C(=O)NC(C)C)c(O)c2ccccc21` here?
**A.** The inhibition was 0.51%.

**Q.** With `O=S(=O)(Nc1ccccc1)c1ccc(-c2csnn2)cc1` as the molecule, how does the inhibition read?
**A.** The inhibition was 8.85%.

**Q.** Which inhibition does the source give for `CCN(CC)C(=O)CN(c1cc(Cl)ccc1OC)S(=O)(=O)c1ccc(C)c([N+](=O)[O-])c1` here?
**A.** Its inhibition is 4.94%.

**Q.** With `O=C(NCc1nnc2c3ccccc3c(-c3ccccc3)nn12)c1ccccc1Cl` as the molecule, how does the inhibition read?
**A.** The inhibition was 17.6%.

**Q.** With `O=C(COc1ccc(Cl)cc1)NCc1nnc2c3ccccc3c(-c3ccccc3)nn12` as the molecule, how does the inhibition read?
**A.** Its inhibition is 32.3%.

**Q.** Which inhibition does the source give for `CCn1nc(C(=O)NCCc2ccc(S(N)(=O)=O)cc2)c2ccccc2c1=O` here?
**A.** Its inhibition is -2.56%.

**Q.** For `COc1cc(OC)c2c(-c3ccccc3)cc(=O)oc2c1C(CCN1CCN(c2ccccc2)CC1)c1ccc(N(C)C)cc1` (centres undefined), which inhibition is on record?
**A.** Its inhibition is 13.6%.

**Q.** With `COc1cc(C(CCN2CCCCC2)c2c(OC)cc(OC)c3c(-c4ccccc4)cc(=O)oc23)cc(OC)c1OC` (centres undefined) as the molecule, how does the inhibition read?
**A.** The inhibition was 10.2%.

**Q.** Which inhibition does the source give for `COc1ccc(C(CCN2CCCC2)c2c(OC)cc(OC)c3c(-c4ccccc4)cc(=O)oc23)cc1` (centres undefined) here?
**A.** Its inhibition is 64.5%.

**Q.** Which inhibition does the source give for `COc1ccc(C(CCN2CCN(c3ccccc3)CC2)c2c(OC)cc(OC)c3c(-c4ccccc4)cc(=O)oc23)cc1` (centres undefined) here?
**A.** The inhibition was 6.72%.

**Q.** For `CC(C)CCn1nnnc1C(C(C)C)N1CCC(C(N)=O)CC1` (centres undefined), which inhibition is on record?
**A.** The inhibition was -6.25%.

**Q.** Which inhibition does the source give for `CC(/C=C/c1ccco1)=N\NC(=O)c1cc(C)[nH]n1` here?
**A.** The inhibition was -12%.

**Q.** Which inhibition does the source give for `O=C(Nc1ccccc1O)c1cc(S(=O)(=O)N2CCOCC2)ccc1Cl` here?
**A.** Its inhibition is 6.89%.

**Q.** For `NNc1nc(-c2ccccc2)cs1`, which inhibition is on record?
**A.** Its inhibition is 4.39%.

**Q.** With `Cc1ccc(/C=C\c2nccc3c2[nH]c2ccccc23)cc1` as the molecule, how does the inhibition read?
**A.** The inhibition was 42.1%.

**Q.** For `Fc1ccc(/C=C\c2nccc3c2[nH]c2ccccc23)cc1`, which inhibition is on record?
**A.** Its inhibition is 8.94%.

**Q.** With `Cc1ccc(/C=N/NC(=O)Cn2nnc(N)n2)cc1` as the molecule, how does the inhibition read?
**A.** Its inhibition is -5.78%.

**Q.** With `CCC(C)[C@H](NC(=O)NCCC1=CCCCC1)C(=O)OC` (some centres undefined) as the molecule, how does the inhibition read?
**A.** The inhibition was -7.06%.

**Q.** For `O=C(CSc1ncccn1)N/N=C/c1ccc(OC2CSC2)cc1`, which inhibition is on record?
**A.** Its inhibition is 0.1%.

**Q.** Which inhibition does the source give for `CCc1ccc(-c2nn(-c3cc(Cl)ccc3[N+](=O)[O-])c(=O)c3ccccc23)cc1` here?
**A.** Its inhibition is 3.9%.

**Q.** For `CC(C)=C1SC(N2CCOCC2)=NC1=O`, which inhibition is on record?
**A.** The inhibition was -2.58%.

**Q.** With `Cc1c(C(=O)O)cccc1N1C(=O)Nc2ccccc2N1O` as the molecule, how does the inhibition read?
**A.** Its inhibition is 5.34%.

**Q.** For `c1ccc(-c2nnc(CSc3nnc(-c4cccs4)o3)o2)cc1`, which inhibition is on record?
**A.** Its inhibition is 39.4%.

**Q.** For `c1ccc(-c2nc(CSc3nnc(-c4cccs4)o3)cs2)cc1`, which inhibition is on record?
**A.** Its inhibition is 2.37%.

**Q.** For `Clc1ccc(-c2nnc(CSc3nnc(-c4cccs4)o3)o2)cc1`, which inhibition is on record?
**A.** The inhibition was 12.5%.

**Q.** With `Cc1ccc(Nc2nc(CSc3n[nH]c(N)n3)cs2)cc1` as the molecule, how does the inhibition read?
**A.** The inhibition was 9.31%.

**Q.** Which inhibition does the source give for `O=C(Nc1nc(-c2cccc3ccccc23)cs1)c1ccc2c(c1)S(=O)(=O)c1ccccc1C2=O` here?
**A.** Its inhibition is 4.24%.

**Q.** For `Cc1cccc(NC(=S)N(Cc2cccs2)Cc2cc3cc(C)ccc3[nH]c2=O)c1`, which inhibition is on record?
**A.** Its inhibition is 8.62%.

**Q.** Which inhibition does the source give for `CC(=O)O/C(=C\c1cn(C(C)=O)c2ccccc12)C(=O)O` here?
**A.** The inhibition was 7.86%.

**Q.** Which inhibition does the source give for `COc1cc(OC)cc(-c2nnc(SCC(=O)N3CCCCC3)o2)c1` here?
**A.** Its inhibition is 13.8%.

**Q.** Which inhibition does the source give for `COc1cc(-c2nnc(SCC(=O)c3ccccc3)o2)cc(OC)c1OC` here?
**A.** Its inhibition is -0.24%.

**Q.** With `CCOC(=O)N1CCN(C(=O)CSc2nnc(Cc3ccccc3)o2)CC1` as the molecule, how does the inhibition read?
**A.** Its inhibition is 3.59%.

**Q.** For `CCCCN(CCCC)C(=O)CSc1nnc(-c2cc(OC)c(OC)c(OC)c2)o1`, which inhibition is on record?
**A.** Its inhibition is 5.31%.

**Q.** With `CCOC(=O)CSc1nnc(-c2ccccc2)o1` as the molecule, how does the inhibition read?
**A.** The inhibition was 27.1%.

**Q.** For `CCOC(=O)CSc1nnc(-c2cccnc2)o1`, which inhibition is on record?
**A.** Its inhibition is -8.92%.

**Q.** Which inhibition does the source give for `O=C(CSc1nnc(COc2ccccc2)o1)N1CCN(c2ccccc2)CC1` here?
**A.** The inhibition was 7.79%.

**Q.** With `COc1cc(OC)cc(-c2nnc(SCC(=O)N3CCCC3)o2)c1` as the molecule, how does the inhibition read?
**A.** The inhibition was 14.8%.
